Drawing on PubChem BioAssay AID565 (University of Pittsburgh Molecular Library Screening Center, 2006), this text covers inhibition for 68 compounds.

About 1,200 (1.8%) of roughly 65,000 compounds were called active. Rule as the data show it: active = inhibition above about 50%; inactive = the rest. What follows is part of a selection rich in actives, with near analogues and random picks from the rest.

In the assay the target is Gag-Pol polyprotein (Human immunodeficiency virus type 1 group M subtype B (isolate HXB2)) (UniProt P04585). Put plainly: blockers of HIV-1 RNase H RNA/DNA cleavage – biochemical, fluorescence, primary screen (AID 565). The settings on record: RT-RNase H RNA/DNA duplex cleavage, at 10 µM, hits give high values.
As a reminder, the inhibition is the change of the read-out against control, counted positive when it falls. In the case of `CSCCC1NC2(C(=O)Nc3ccc(Cl)cc32)[C@@H]2C(=O)N(C3CCCC3)C(=O)[C@H]12` (stereo partly drawn), the inhibition is 2.23% (inactive). As for `CCCCCn1c(SCCC(C)C)nc2c1c(=O)[nH]c(=O)n2C`, the figure is 54.8% (active).

Turning to `CC1CCCN(C(=O)Cn2c(=O)oc3ccccc32)C1` (stereo not drawn), the inhibition is 7.78% (inactive). In the case of `CCCNS(=O)(=O)c1ccc2c(c1)CCCN2C(C)=O`, the inhibition is -15.5% (inactive).

For the compound `Cc1cc(C)c(C#N)c(SCc2ccccc2C(=O)O)n1`, the inhibition was -5.35% (inactive). As for `CC(C)(C)c1ccc(C(=O)CSc2ncn[nH]2)cc1`, the figure is 82.3% (active); as for `N#Cc1cccc(CSc2nnc(CCCO)n2-c2ccccc2)c1`, -5.32% (inactive); as for `Cc1ccc(C(=O)CSc2nnc(Cn3nnc4ccccc43)n2C)cc1`, -1.04% (inactive). Regarding `COc1ccc(CCNC(=O)CSc2nnc(CNC(=O)c3cccs3)o2)cc1OC`, the inhibition was 4.42% (inactive). As for `CCC(C)(C)NC(=O)C(c1cccn1C)N(Cc1ccc(C)cc1)C(=O)Cn1nnc2ccccc21` (stereo not drawn), the inhibition was 50.2% (active).

Take `CC(C)C1N=C2c3ccccc3N=C(SCC(=O)c3ccc(O)c(O)c3)N2C1=O` (stereo not drawn): the inhibition is 96.1% (active). `Clc1ccc(Cc2nnc(-c3cccs3)o2)cc1`: the inhibition is -42.9% (inactive). Take `CCOc1ccc(Nc2oc(Cc3ccccc3)nc2C#N)cc1`: the inhibition was -28.4% (inactive). For `N#CC(=C1SC=CS1)c1nc(-c2ccccc2)cs1`, the inhibition is 55.1% (active).

Turning to `CCOC(=O)c1c(NC(=O)CSc2nnc(C)c(=O)[nH]2)sc2c1CCC2`, the inhibition was 2.54% (inactive).

For `CCOC(=O)CSC1=C(C#N)C(c2sccc2C)CC(=O)N1` (stereo not drawn), the inhibition was -2.34% (inactive). For the compound `Oc1ccc(-c2csc(Nc3cccnc3)n2)cc1`, the inhibition is 34.2% (inactive). With `c1ccc2c(c1)OCC(CNc1ncnc3nc[nH]c13)O2` (stereo not drawn), the inhibition was -8.18% (inactive).

For the compound `COc1cc2[nH]c(=S)n(CCN3CCCCC3C)c(=O)c2cc1OC` (stereo not drawn), the inhibition is -11% (inactive). As to `Cc1nc(NC(=O)CCC(=O)O)sc1C(=O)N(C)C`, the inhibition is 0.73% (inactive). With `O=C(Nc1ccc(Oc2ccccc2)cc1)c1ccco1`, the inhibition is -7.33% (inactive). In the case of `COc1ccc(Cc2nnc(NC(=O)Cc3cccs3)s2)cc1`, the inhibition was 70.2% (active). `CCC(Sc1nncn1C)C(=O)Nc1nnc(-c2ccc(Cl)cc2)s1` (stereo not drawn): the inhibition was -2.44% (inactive). Take `Cc1ccnc(N2CCC(C(=O)NC3CCCCCC3)CC2)n1`: the inhibition was -5.09% (inactive).

Take `CCOC(=O)c1c(NC(=O)c2cccs2)sc(C)c1C`: the inhibition was -2.71% (inactive).

For the compound `O=C(Cn1c(=S)nc2ccccn21)N1CCc2ccccc2C1`, the inhibition was -12.1% (inactive). With `COC(=O)c1ccc2c(=O)n(CC3CCCO3)c(=S)[nH]c2c1` (stereo not drawn), the inhibition was 0.2% (inactive). Turning to `COc1ccc(CCNC(=O)c2ccc3c(c2)NC(=O)C(N2CCOCC2)S3)cc1OC` (stereo not drawn), the inhibition was -10.7% (inactive).

On to `CC(=O)Oc1cccc(N2C(=O)CC(Nc3ccc(N4CCOCC4)cc3)C2=O)c1` (stereo not drawn), for which the inhibition is 2.32% (inactive).

Turning to `CN(c1ccccc1)c1ccc(/C=c2\s/c(=C(/C#N)C(=O)C(C)(C)C)n(Cc3ccco3)c2=O)cc1`, the inhibition is 71.8% (active).

For `COc1ccc(OC)c2c(N)c(C#N)c(C(F)(F)C(F)(F)F)nc12`, the inhibition was -3.29% (inactive). For `O=C(NCCCN1CCN(Cc2ccccc2)CC1)C1CCN(S(=O)(=O)N2CCCC2)CC1`, the inhibition is -16.5% (inactive). As for `COc1cccc(-c2nnc(NC(=O)c3ccc(S(=O)(=O)N(CC(C)C)CC(C)C)cc3)o2)c1`, the figure is 65.7% (active).

For the compound `COc1ccc(Cc2nnc(NS(=O)(=O)Cc3ccccc3)s2)cc1`, the inhibition is 1.94% (inactive). `O=C(CN1CCN(CC(=O)Nc2ccc3c(c2)OCO3)CC1)Nc1ccc(F)cc1`: the inhibition was -10.3% (inactive). In the case of `CCOC(=O)C(C(=O)OCC)C(C#N)c1ccccc1` (stereo not drawn), the inhibition was -13.1% (inactive). As for `O=c1cc(O)nc(SCc2ccccc2Cl)[nH]1`, the figure is -21.4% (inactive). Consider `COc1ccc(S(=O)(=O)NC2(C(F)(F)F)N=C3SCCN3C2=O)cc1` (stereo not drawn), for which the inhibition was -21.6% (inactive). For the compound `CCc1ccc2oc(-c3ccc(N)cc3)nc2c1`, the inhibition is -12.6% (inactive). As to `CC(C)CNC(=O)C1CCCN(S(=O)(=O)c2ccc(-n3cnnn3)cc2)C1` (stereo not drawn), the inhibition was 55.3% (active).

Turning to `CCC(=O)N(Cc1cc2cc(OC)ccc2[nH]c1=O)c1ccccc1C`, the inhibition was -2.05% (inactive). `CCN1CCc2c(C#N)c(NCc3ccccc3)nc(NCCO)c2C1`: the inhibition was 10.1% (inactive). For the compound `CCOc1ccccc1/C=c1\sc2nc(-c3ccco3)nn2c1=O`, the inhibition was 33.7% (inactive). With `CN1CCc2c(sc3c2c(NCc2ccco2)nc2nnnn23)C1`, the inhibition is 1.26% (inactive). With `COc1ccc(OC)c2sc(NC(=O)C3COc4ccccc4O3)nc12` (stereo not drawn), the inhibition is 1.92% (inactive). In the case of `COc1ccc(CNC(=O)c2cc3c(=O)n4ccccc4nc3n(CC3CCCO3)c2=N)cc1` (stereo not drawn), the inhibition is -18.1% (inactive). As for `Cc1cc(C)c2c(n1)nn1c(-n3ccnc3)cc(C)nc21`, the figure is -11.4% (inactive). As for `CCC1=[N+]([O-])C(C)(/C(C)=N\O)N(O)C1(C)C` (stereo not drawn), the figure is 50.7% (active); as for `COc1ccc(-c2n[nH]c(C)c2-c2ccc(OC)c(OC)c2)c(O)c1`, 3.91% (inactive). `COc1ccc(N2CCN(C(=O)CSc3nnc4ncccn34)CC2)cc1`: the inhibition is 2.76% (inactive). In the case of `CCC(=NC1CC(C)(C)NC(C)(C)C1)C1=C(O)CC(C)(C)CC1=O`, the inhibition was -6.23% (inactive).

For the compound `CCN(CC)CCCNC(=O)c1cc(-c2cccc(Cl)c2)on1`, the inhibition is -16% (inactive).

For the compound `Cc1cccc(N=C2NC(=O)CS2)c1C`, the inhibition was -0.31% (inactive). As for `O=C(NC1CCCCC1)N1CCc2[nH]c3ccccc3c2C1`, the figure is -1.26% (inactive). Consider `CCCc1nc2ccccc2c(=O)n1/N=C/c1ccc(O)c(O)c1`, for which the inhibition was 88.4% (active). On to `COCCNC(=S)c1ccc(OC)cc1`, for which the inhibition is 88.3% (active). As for `COc1ccc(CCNC(=O)c2cc3sccc3n2C)cc1OC`, the figure is -5.6% (inactive); as for `CCC(=O)Nc1cccc(NC(=O)CSc2nnc(-c3ccc(NS(C)(=O)=O)cc3)n2C)c1`, -1.65% (inactive). For the compound `COc1cccc(-n2c(SCC(=O)NC3CCCCC3)nc3n[nH]c(C)c3c2=N)c1`, the inhibition was -20% (inactive). `N#CCSc1nc2ccccc2c(=O)n1-c1ccccc1`: the inhibition is -15% (inactive). For the compound `COC(=O)Cc1nc2ccccc2[nH]1`, the inhibition was -25.6% (inactive). Regarding `Cc1cnc(NC(=O)CSc2nnc(-c3ccc(Cl)cc3Cl)n2N)s1`, the inhibition is 70.1% (active). As for `CC(=O)CCS(=O)(=O)c1ccc(C)c(C)c1`, the figure is -10.6% (inactive). In the case of `Cn1c(=NC(=O)c2ccco2)sc2cccc(F)c21`, the inhibition was -27.2% (inactive). As to `COc1ccc(NC(=O)CN2CCN(S(=O)(=O)c3ccc(F)cc3)CC2)cc1Cl`, the inhibition is -9.57% (inactive). Turning to `O=C(CN1CCOCC1)Nc1c(-c2ccccc2)c2cc(Br)ccc2[nH]c1=O`, the inhibition is 9.93% (inactive). For the compound `Cc1nc(C)c(C(=O)Nc2ccc(C)c(F)c2)o1`, the inhibition was 31.9% (inactive). For the compound `CC(=O)N1CCN(c2ccc(NCc3ccc(C(C)C)cc3)cc2)CC1`, the inhibition is -16.6% (inactive).
